Laboratory results taken from PubChem BioAssay (NCI).
This is part of a sample that, as a whole, favours compounds with a hit. Of some 83,000 tested, about 20% had one in any assay.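 Method: cells in 96-well plates; compound added at one concentration; 48 h incubation; percent growth measured; values under 10 scored active.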 Calls of active or inactive are those of the source.

Experiments:
Assay in all cases: NCI-60 one-dose screen, 48 h (100 = growth as untreated, 0 = no growth, -100 = all killed)
Details in all cases: 10 µM
[1] = system: HCT-15 colon
[2] = system: HT29 colon
[3] = system: SNB-75 CNS
[4] = system: SNB-19 CNS
[5] = system: U251 CNS
[6] = system: PC-3 prostate
[7] = system: SK-MEL-5 melanoma
[8] = system: UACC-62 melanoma
[9] = system: LOX IMVI melanoma
[10] = system: SK-MEL-28 melanoma
[11] = system: SK-MEL-2 melanoma
[12] = system: EKVX NSCLC
[13] = system: SN12C renal
[14] = system: UO-31 renal
[15] = system: TK-10 renal
[16] = system: ACHN renal
[17] = system: CAKI-1 renal
[18] = system: A498 renal
[19] = system: CCRF-CEM leukemia
[20] = system: MOLT-4 leukemia

Measured: growth

CN1C/C(=C\c2ccc(O)cc2O)c2[o+]c3cc(O)ccc3cc2C1
active: [9] -66.7%
inactive: [1] 21.9% | [2] 44.4% | [3] 60.5% | [4] 42.1% | [5] 14% | [6] 65.8% | [7] 57.9% | [8] 47.5% | [10] 17.3% | [11] 46.5% | [12] 78% | [13] 39.9% | [14] 63.6% | [15] 82.4% | [16] 71.9% | [17] 70.1% | [18] 117% | [19] 41.1% | [20] 37.8%

O=C(/C=C/Nc1ccccc1)c1ccc2c(c1)Nc1ccccc1S2
inactive: [1] 80.4% | [2] 90.4% | [3] 106% | [4] 36.3% | [5] 38% | [6] 78.5% | [7] 96.7% | [8] 68.9% | [9] 79.9% | [10] 100% | [11] 78.1% | [12] 81.4% | [13] 69.2% | [14] 93.1% | [15] 96.2% | [16] 84.3% | [17] 91.5% | [18] 120% | [19] 94.2% | [20] 89.7%

Cc1ccc(-c2cc(C(=O)N=Nc3c(O)[nH]c4ccccc34)c3ccccc3n2)cc1
active: [1] 7.91% | [9] -40.4% | [13] -9.28%
inactive: [2] 37.9% | [3] 85.7% | [4] 58% | [5] 27.2% | [6] 48.5% | [7] 36.9% | [8] 61.6% | [10] 59.4% | [11] 101% | [12] 38.4% | [14] 51.6% | [15] 63.4% | [16] 25.8% | [17] 24.3% | [18] 88.2% | [19] 22.9% | [20] 31.7%

O=C(CNc1nc(-c2ccccc2)cs1)Nc1ccc(Br)cc1
active: [1] -89.4% | [2] -55.8% | [3] -3.24% | [4] -99.4% | [5] -89.8% | [6] -27.8% | [7] -99.8% | [8] -84.1% | [9] -98.7% | [10] -96.3% | [11] -76.8% | [12] -95.9% | [13] -90.3% | [14] -98.2% | [15] -95.3% | [16] -100% | [17] -92.3% | [18] -89.6% | [19] 5.21% | [20] -12.4%

COc1cc2c3c(n(CCCn4ccnc4)c(=O)c2cc1OC)-c1nc2c(cc1C3=O)OCO2
active: [7] 7.02% | [8] 4.19% | [9] 0.388% | [16] 3.67%
inactive: [1] 52.1% | [2] 31.5% | [3] 82.8% | [4] 25.6% | [5] 20.9% | [6] 60.4% | [10] 80.9% | [11] 123% | [12] 91.6% | [13] 19.7% | [14] 26.5% | [15] 110% | [17] 10.2% | [18] 118% | [19] 18.5% | [20] 20.9%

CS(=O)(=O)Nc1ccc(-c2ccc3c(c2)ncn3-c2ccc(NC(=O)Nc3ccc(Br)cc3)cc2)cc1
active: [1] 8.63% | [2] 7.09% | [5] 3.88% | [7] -86.2% | [8] -35.6% | [9] 1.1% | [10] 1.57% | [11] -52.1% | [12] -0.46% | [14] 2.62% | [16] 4.12% | [17] 2.14% | [18] -17% | [19] -14.9% | [20] -18.4%
inactive: [3] 21.4% | [4] 16.6% | [6] 10.4% | [13] 14.2% | [15] 25.7%

CN1CCN(Cc2ccc(C(=O)Nc3cccc(Nc4ccc5c(O)cccc5n4)c3)cc2C(F)(F)F)CC1
inactive: [3] 33.1% | [6] 10.8%
active: [1] -25.4% | [2] -50.8% | [4] -64.3% | [5] -35.3% | [7] -100% | [8] -79.9% | [9] -100% | [10] -95% | [11] -75.9% | [12] -45.6% | [13] 1.56% | [14] -20.2% | [15] -21% | [16] -23.4% | [17] -38.3% | [18] -33.2% | [19] 5.12% | [20] -2.84%

O=c1[nH]c2ccc(Cl)cc2cc1CSc1ccc(Nc2nccc(-c3ccc(Cl)cc3)n2)cc1
inactive: [1] 16.3% | [2] 44.9% | [3] 101% | [4] 77.5% | [5] 21% | [6] 34.4% | [7] 97% | [8] 100% | [9] 35.8% | [10] 98.7% | [11] 99.2% | [12] 82% | [13] 72.9% | [14] 90% | [15] 36.4% | [16] 83.5% | [17] 84.9% | [18] 118% | [19] 74.8% | [20] 46.4%

CCCCSc1nc(Nc2ccc(/C(C)=N/NC(N)=S)cc2)c(C#N)c(-c2ccc(F)cc2)n1
inactive: [1] 62.7% | [2] 60.3% | [3] 53.5% | [4] 20.7% | [6] 28.6% | [7] 75% | [8] 49.3% | [10] 64% | [11] 72.9% | [12] 57.5% | [13] 29.2% | [14] 19.6% | [15] 46% | [16] 14.5% | [17] 45.2% | [18] 63.1% | [19] 55.3% | [20] 63.6%
active: [5] 7.7% | [9] 6.74%

O=C(Nc1ccc(I)cc1)Nc1nc2ccc([N+](=O)[O-])cc2s1
active: [1] -100% | [2] -93.3% | [3] -93.4% | [4] -94.3% | [5] -94% | [6] -75.7% | [7] -100% | [8] -98% | [9] -100% | [10] -99% | [11] -91% | [12] -93% | [13] -97.7% | [14] -100% | [15] -92% | [16] -100% | [17] -100% | [18] -91.6% | [19] -81.1% | [20] -58.1%

CC(C)C1=C[C@@]23CC[C@@H]4[C@](C)(CCC[C@]4(C)C(=O)NCc4ccccc4)[C@H]2C[C@@H]1[C@H]1C(=O)OC(=O)[C@H]13
inactive: [2] 18.8% | [3] 69.6% | [4] 37.9% | [5] 25.1% | [6] 33.3% | [7] 72.2% | [8] 50.2% | [10] 68.1% | [11] 47% | [12] 33.9% | [13] 52.1% | [14] 43.4% | [15] 44.9% | [16] 25.7% | [17] 77.1% | [18] 85.2% | [19] 16.7% | [20] 15.5%
active: [1] 9.01% | [9] -8.46%

COc1ccc(-c2cc(-c3cc(C(=O)c4ccc(Br)cc4)n4ccc(C)cc34)nc(N)c2C#N)cc1
inactive: [1] 89.6% | [2] 77.4% | [3] 108% | [4] 91.3% | [5] 64.7% | [6] 89.4% | [7] 87.5% | [8] 81.2% | [9] 54.6% | [10] 69.6% | [11] 107% | [12] 89.8% | [13] 92.9% | [14] 64.3% | [15] 132% | [16] 81.8% | [17] 68.1% | [18] 134% | [19] 98.2% | [20] 101%

CN(CCF)c1ccc(/C=C/C(=O)c2ccc(N)cc2O)cc1
inactive: [1] 49.8% | [2] 42.8% | [3] 102% | [4] 84.1% | [5] 70.3% | [6] 86.5% | [7] 68.1% | [8] 90.1% | [9] 78.9% | [10] 101% | [11] 93% | [12] 93.8% | [13] 76.2% | [14] 53.2% | [15] 100% | [16] 79.3% | [17] 60.4% | [18] 115% | [19] 60.8% | [20] 58%

COc1ccc(C(=O)/C=C/c2cc(C(F)(F)F)cc(C(F)(F)F)c2)cc1S(N)(=O)=O
active: [1] -58.6% | [2] -59.9% | [4] -100% | [5] -68.1% | [6] -14.4% | [7] -98.4% | [8] -73.4% | [9] -100% | [10] -98.2% | [11] -73.8% | [12] -93% | [13] -59.3% | [14] -100% | [15] -89.8% | [16] -96.2% | [17] -83% | [18] 2.73% | [20] 2.98%
inactive: [3] 12% | [19] 10.7%

Cc1noc2c(Cc3ccccc3)nn(CC(=O)N/N=C/c3ccc(Cl)cc3)c(=O)c12
inactive: [1] 86.3% | [2] 65.8% | [4] 71.3% | [5] 21.6% | [6] 76.4% | [7] 85.5% | [8] 92.9% | [9] 48.7% | [10] 104% | [11] 94.3% | [12] 72.9% | [17] 38.5% | [19] 97.3% | [20] 102%
active: [3] -3.5% | [13] 7.85% | [14] -40.5% | [15] 4.87% | [16] -16.5% | [18] -58.1%

O=C(Cn1nc(-c2ccccc2)ccc1=O)NN1C(=O)c2ccccc2C1=O
inactive: [1] 99.2% | [2] 120% | [3] 107% | [4] 89.8% | [5] 102% | [6] 97.8% | [7] 100% | [8] 106% | [9] 92.7% | [10] 108% | [11] 104% | [12] 101% | [13] 123% | [14] 85.8% | [15] 105% | [16] 99% | [17] 95.3% | [18] 103% | [19] 102% | [20] 108%
